Molecules are shown by their SMILES. The campaign covered roughly 350,000 compounds. About 2,400 (0.69%) were called active. What follows is part of a selection rich in actives, with near analogues and random picks from the rest. Values without a mark were called inactive. Rule as the data show it: active = inhibition above about 41%; inconclusive = no clear call, values can overlap the other calls; inactive = below that.

A short description of the experiment: blockers of LMP1-induced NF-kB reporter signal – cell-based, luminescence, single point, primary screen (AID 504558).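 Also: 0% = neutral control wells and 100% = reference inhibitor control.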 Conditions: LMP1-induced NF-kappaB luciferase reporter cells, at 12.5 µM, stronger effect = higher value. (In general: A reporter such as luciferase makes a cellular process visible.)
One may read the inhibition as the change of the read-out against control, counted positive when it falls. For the compound `Cc1cccc(Nc2nc(NCCO)nc(N3CCCC3)n2)c1`, the inhibition was 7.29%. For the compound `COc1ccc(C(=O)NC2CCCc3c2cnn3-c2cccc(C)c2C)c(OC)n1` (centres undefined), the inhibition is 47.8% (active). To `NC(N)=Nc1nc(-c2ccccc2)c2cc(Cl)ccc2n1` belongs -32.8%; to `O=C(NCc1ccccc1CN1CCCC1)C1CCN(S(=O)(=O)c2ccc(Cl)cc2)CC1`, -3.5%. Then `CCN1C[C@@H]2[C@@H]3C(=O)N(Cc4ccccc4)C(=O)[C@@H]3[C@](Cc3ccccc3)(C(=O)OC)N2C1=NC1CCCCC1`, with 0.675%; and `CCOc1cccc(/C=C/c2ccc3ccccc3n2)c1OC(C)=O`, with 17.6%; and `COc1ccc(NC2CCCN(C(=O)c3ccccc3-c3ncc[nH]3)C2)cc1` (centres undefined), with 1.54%. Take `Cc1ccc(S(=O)(=O)N2C[C@H]3n4c(=O)ccc(=O)n4C[C@H](OC(=O)NC4CCCC4)[C@@]3(O)C2)cc1`: the inhibition was 0.795%. To `CN(C)C(CNC(=O)c1cc(Br)c(Br)s1)c1ccco1` (centres undefined) belongs -1.49%; to `COc1ccc(CNc2ncnc3ccccc23)cc1`, 41.7% (active). As to `NC(CSC(c1ccccc1)(c1ccccc1)c1ccc(-c2ccccc2)cc1)C(=O)O` (centres undefined), the inhibition was -1.87%. Then `CSc1nnc(NC(=O)c2nc(S(=O)(=O)Cc3ccc(C)cc3)ncc2Cl)s1`, with 24.2%; and `Cc1cccc(C)c1NC(=O)CNC(=O)c1ccc(N2CCOCC2)c([N+](=O)[O-])c1`, with -0.676%; and `COc1cc(C2CC(=O)N3CN(Cc4ccccc4)CSC3=C2C#N)ccc1OCc1ccccc1` (centres undefined), with 65% (active). For `COc1ccc(C(=O)OCC(=O)Nc2cc(C)on2)cc1F`, the inhibition was -6.31%. Take `COc1cccc(NC(=O)CN(C)C(=O)c2cc(Cl)nc3ccccc23)c1`: the inhibition was -0.28%. Then `C[C@@H]1CN([C@H](C)CO)C(=O)CCCn2nncc2CO[C@@H]1CN(C)C(=O)OCc1ccccc1`, with 3.33%; and `COc1ccc(NC(=O)CN2C(=O)NC(C)(c3ccccc3)C2=O)cn1` (centres undefined), with 4.57%. With `O=C(NC(Nc1nc2ccc([N+](=O)[O-])cc2s1)(C(F)(F)F)C(F)(F)F)c1ccccc1`, the inhibition was 56.9% (active). Then `CN(C)/C=C1\C=C(c2ccccc2)OC1=O`, with -8.13%; and `O=C(CCn1ccc([N+](=O)[O-])n1)Nc1nccs1`, with -2.16%; and `C#CCN(C[C@@H]1[C@@H](OC(=O)NC2CC2)[C@@H](OC(=O)NC2CC2)Cn2c(=O)ccc(=O)n21)S(=O)(=O)c1ccc(C)cc1`, with 4.07%.

Turning to `Cc1cc(C)n(-c2c(F)c(F)c(COC(=O)c3ccccc3)c(F)c2F)n1`, the inhibition is -9.15%. Then `CCCNC(=O)C1CC(=O)N(c2ccc(OCc3ccccc3)cc2)C1` (centres undefined), with -15.7%. To `CC1=C(C(=O)N2CCOCC2)CC(CC(=O)NCCN2CCOCC2)C(=O)N1CCC1=CCCCC1` (centres undefined) belongs 6.89%. To `NC(=O)C1(Nc2ccccc2Cl)CCCC1` belongs -6.12%; to `O=C(NCc1ccccc1Cl)C1CCCN1S(=O)(=O)c1ccc(F)cc1` (centres undefined), 45.2% (active); to `CCC(=O)c1ccc(OCC(O)CN2CCN(c3cccc(C(F)(F)F)c3)CC2)cc1` (centres undefined), 1.92%.

Take `CCOC(=O)c1cc(-c2sc(NC(=O)c3ccccc3)nc2C)n(Cc2ccccc2)n1`: the inhibition was 12.1%. Then `NC(=O)c1sc2nc3c(c(-c4ccccc4)c2c1N)CCC3`, with 44.3% (active). For `C[C@@H]1CN([C@H](C)CO)S(=O)(=O)c2ccc(C#C[C@@H](C)O)cc2O[C@@H]1CN(C)Cc1ccc(-c2ccccc2)cc1`, the inhibition was -5.47%.

As to `OCCCNc1nccc(-c2cc(Nc3cccc(Cl)c3)ncn2)n1`, the inhibition is 88.6% (active). Then `C[C@H]1CN([C@@H](C)CO)C(=O)CCCn2cc(nn2)CO[C@@H]1CN(C)S(=O)(=O)c1cccc(C#N)c1`, with -4.24%. On to `CCOC(=O)C1CCN(C(=O)CC2C(=O)N(Cc3ccccc3)C(C)c3nc4ccccc4n32)CC1` (centres undefined), for which the inhibition was 14.1%.

`O=C(N/N=C/c1ccccn1)C12CC3CC(CC(C3)C1)C2`: the inhibition was -4.71%. To `O=C(CSc1nc2cc3c(cc2c(=O)n1CCC1=CCCCC1)OCO3)NCc1ccco1` belongs 44.3% (active); to `CCN(CC)C(=O)C1=C(C)N(Cc2ccc(OC)cc2)C(=O)C(CC(=O)NCCCCc2ccccc2)C1` (centres undefined), -3.18%; to `CC(C)OCC(O)CN1CCN(C(c2ccccc2)c2ccccc2)CC1` (centres undefined), -3.08%.

Take `S=C(NN=Cc1ccccn1)Nc1ccccn1`: the inhibition was 76.3% (active). Then `CCN(CC)C(=O)C1=C(C)N(Cc2ccc(C(C)(C)C)cc2)C(=O)C(CC(=O)NCc2cccc3ccccc23)C1` (centres undefined), with -0.881%; and `COc1ccc(C(=O)Nc2ccccc2C(=O)N/N=C/c2ccc(O)c(OC)c2)cc1`, with 66.5% (active).

For the compound `CCc1nnc(NC(=O)c2cc(S(=O)(=O)N3CCCCC3)ccc2C)s1`, the inhibition is 2.74%.

As for `CCc1nnc(NC(=O)c2ccc(S(=O)(=O)NC3CCCCC3)cc2)s1`, the inhibition was -6.69%.

Turning to `CC(=O)N1CCCc2cc(S(=O)(=O)CCC(=O)N3CCN(c4ccccc4)CC3)ccc21`, the inhibition was -0.617%. Then `Cc1cc2ccccc2n1CCC(=O)O`, with 2.51%; and `COc1ccccc1OCCCC(=O)Nc1ccc2c(c1)OCCO2`, with -0.694%.

As for `COCCCn1c(=O)/c(=C/c2ccccc2OC(C)C)s/c1=C(\C#N)C(=O)Nc1ccc(C(=O)O)cc1`, the inhibition was 4.37%.

With `NC(=O)CSc1nnc(-c2cccc(S(=O)(=O)N3CCOCC3)c2)o1`, the inhibition is 1.36%. To `COCC(=O)N(C)C[C@H]1Oc2cc(Br)ccc2S(=O)(=O)N([C@H](C)CO)C[C@H]1C` belongs 0.42%; to `Cc1nc(N)nc(SCc2ccc([N+](=O)[O-])cc2)c1N`, 50.3% (active). To `O=C(c1cccs1)N1CCN(Cc2ccc3c(c2)OCO3)CC1` belongs 2.81%. To `CCC(C)NC(=O)CCCc1ccccc1` (centres undefined) belongs -18%. With `O=C(CNC(=O)C(c1ccccc1)c1ccccc1)N/N=C\c1ccc2c(c1)OCO2`, the inhibition was -3.07%. To `CCc1cc(-c2nnn(CCC3COCCO3)c2CC)ccc1-c1cn(Cc2ccc3ccccc3c2)nn1` (centres undefined) belongs 0.755%; to `Cc1cccc(NC(=O)/C=C/c2ccc3c(c2)OCO3)n1`, -23.8%; to `Cc1ccc(-c2cc(C(=O)NCc3cn(C)nc3C)c3cc(Br)ccc3n2)cc1`, -3.18%. To `Cc1nc(SCc2ccc(F)cc2)c([N+](=O)[O-])[nH]1` belongs 2.2%; to `Cc1ccn2cc(C(=O)NC3CCN(Cc4ccccc4)CC3)nc2c1`, 5.73%; to `COc1ccc(-c2ccc(CN3C(CC(C)C)C(=O)N(Cc4cn(CC5CCCCC5)nn4)CCS3(=O)=O)cc2)cc1` (centres undefined), 17.4%. `c1c2c(cc3sc(N4CCCCC4)nc13)OCCO2`: the inhibition is 58% (active). To `O=C(CC(CC(=O)c1ccccc1)c1ccco1)c1ccccc1` belongs -17.7%; to `C/C(=N/Nc1nc(-c2ccccc2)c(CC(=O)O)s1)c1ccccc1`, -38.4%; to `O=C(Nc1ccc([N+](=O)[O-])cc1)C1CC12CCC2` (centres undefined), -7.83%. Consider `O=C(c1cccs1)N1C[C@H](n2cc(C3CC3)nn2)[C@@H](O)C[C@@H]1c1ccccc1`, for which the inhibition was 5.6%. `CCC(C)NC(=O)C1c2ccccc2C(=O)N1Cc1ccccc1` (centres undefined): the inhibition is 30.9%. With `CCOc1cc(/C=C(/C#N)c2ccc(Cl)cc2)cc(Cl)c1OCC(=O)O`, the inhibition was 43.8% (active).

Consider `O=C1/C(=C\c2ccc([N+](=O)[O-])cc2)CS(=O)(=O)C/C1=C/c1ccc([N+](=O)[O-])cc1`, for which the inhibition was 92.5% (active).

For `CC(=O)CC[C@@H](C)O[C@@H]1OC(C)[C@H](O)CC1O` (some centres undefined), the inhibition is 85.2% (active).

For the compound `Cc1ccc(/C=N/NC(=O)C2=NNC(c3ccccc3)(c3ccccc3)C2)c(O)c1`, the inhibition was 61.6% (active). With `C[C@H](CO)N1C[C@H](C)[C@@H](CN(C)Cc2ccc3c(c2)OCO3)OCc2cnnn2CCCC1=O`, the inhibition is 4.06%. Consider `CC(C)CCC(=O)Nc1cc(S(=O)(=O)N2CCOCC2)ccc1N1CCCC1`, for which the inhibition is 0.721%. To `COc1ccc(NC(=O)CN(C)C(=O)c2cc(C)oc2C)cc1` belongs -4.83%; to `N#CCCN(C(=S)Nc1ccc(Cl)c(Cl)c1)C1CCCCC1`, -1.92%. Then `CCCCCCc1cc2cc(-c3nnc(-c4ccccc4)o3)c(=O)oc2cc1O`, with 52% (active); and `CCCCN1CC(C)(C)[C@H](CC(=O)Nc2ccc(Br)cc2)C1=O`, with 3.19%. To `Cc1ccc(Cc2c(-c3ccc(C)cc3)nc3c4ccccc4ccn23)cc1` belongs -19.4%; to `CN1CCN(c2ccncc2S(=O)(=O)N2CCCC2)CC1`, -0.542%; to `O=C1[C@H]2[C@@H](c3ccc(C(F)(F)F)cc3)N[C@]3(CCCN(Cc4ccc(Br)cc4)C3=O)[C@H]2C(=O)N1Cc1ccccc1`, -24.7%.

As to `Cc1ccc(-c2nnn(CC(=O)N(CCO)C(C(=O)NC(C)(C)C)c3ccncc3)n2)cc1` (centres undefined), the inhibition was -24.9%. To `Clc1cccc(-c2nc(NCC3CCCO3)c3ccccc3n2)c1` (centres undefined) belongs -0.333%. Then `O=C(COC(=O)c1cccc(Cl)c1Cl)NC1CCCCCC1`, with -5.21%. Then `COCOCCn1cc(CN2CCS(=O)(=O)N(Cc3ccc(-c4cccc(N(C)C)c4)cc3)C(CC(C)C)C2=O)nn1` (centres undefined), with 5.25%; and `CCCc1cc(=O)oc2c(C)c(O)c(CN3CCCCC3)cc12`, with 5.86%. Regarding `NC(=O)C1(Nc2ccc(-c3ccccc3)cc2)CCCC1`, the inhibition is 0.238%.

Regarding `CC(C)OC(=O)c1ccc(NCc2cc(O)ccc2O)cc1Cl`, the inhibition was 72.4% (active). For the compound `C[C@H](O)[C@@H]1C(=O)N2CCc3c([nH]c4ccccc34)[C@@H]2C[C@@H]1N(C)C(=O)Nc1ccc(F)cc1`, the inhibition is 3.72%. To `C[C@@H]1CN([C@H](C)CO)C(=O)c2cc(Br)cnc2O[C@@H]1CN(C)Cc1cncnc1` belongs -0.147%. Then `O=C(CSc1ncn[nH]1)Nc1nc2c(F)c(F)c(F)cc2s1`, with -1.34%; and `CCCCCCNC(=O)O[C@H]1CN(C(=O)OC(C)C)N(C(=O)OC(C)C)[C@@H]2CN(S(=O)(=O)c3ccc(C)cc3)C[C@]12O`, with -5.81%.

For the origin of these results see PubChem BioAssay AID504558 (Broad Institute, 2011).
